# Assay outcomes (PubChem)
# DT40 TDP1 no CPT: qHTS for Inhibitors of human tyrosyl-DNA phosphodiesterase 1 (TDP1): qHTS in cells in absence of CPT | DT40 Tdp1-/- hTDP1 cells, no CPT, ATP luminescence, 48 h | Potency, µM (top dose mostly 46.2 µM), without a hit: at the highest dose activity change, negative = growth inhibition, most hits filed as inhibitors | 15% of 420,000 active; also: potency is read from the fitted curve at half-maximal effect; nearly all actives have a fitted effect of over 55% in size
#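 Seeded 400 DT40-hTDP1 cells/well (vehicle DMSO, no 20 nM CPT); pinned compounds; ≥48 hr at 37 °C; CellTiter-Glo luminescence as viability measure.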
# HT1080-NT tox: qHTS for induction of synthetic lethality in tumor cells producing 2HG: qHTS for the HT-1080-NT fibrosarcoma cell line. HT-1080-NT fibrosarcoma viability, CellTiter-Glo ATP luminescence, 48 h. Potency, µM (doses to about 46.1 µM), inactives show top-dose activity, negative = less viability, usual class: cytotoxic. 1.6% of 360,000 active. AID 686970, 2013;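 also: NT is the 2HG producing partner of a matched IDH1 knockdown line; potency is read from the fitted curve at half-maximal effect; 0% = DMSO-treated cells and -100% = media-only wells without cells; nearly all actives have a fitted effect of over 55% in size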
#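 Compounds were tested in concentration-response format on HT-1080-NT cells for 48 hours at 37 degrees C. Cell viability came from CellTiter-Glo luminescence; curves were classified by r2, response magnitude and activity.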
# 12-LOX inh: Primary qHTS assay for inhibitors of human arachidonate 12S-lipoxygenase (ALOX12): Round 2. purified 12hLO, xylenol orange hydroperoxide absorbance. Potency, µM (top dose mostly 108 µM), inactives show at the highest dose activity change, negative = inhibition, hits mostly inhibitors. 1.1% of 580,000 active. AID 1671190, 2021; also: potency is read from the fitted curve at half-maximal effect
# Target sequence (P18054 whole entry, looked up): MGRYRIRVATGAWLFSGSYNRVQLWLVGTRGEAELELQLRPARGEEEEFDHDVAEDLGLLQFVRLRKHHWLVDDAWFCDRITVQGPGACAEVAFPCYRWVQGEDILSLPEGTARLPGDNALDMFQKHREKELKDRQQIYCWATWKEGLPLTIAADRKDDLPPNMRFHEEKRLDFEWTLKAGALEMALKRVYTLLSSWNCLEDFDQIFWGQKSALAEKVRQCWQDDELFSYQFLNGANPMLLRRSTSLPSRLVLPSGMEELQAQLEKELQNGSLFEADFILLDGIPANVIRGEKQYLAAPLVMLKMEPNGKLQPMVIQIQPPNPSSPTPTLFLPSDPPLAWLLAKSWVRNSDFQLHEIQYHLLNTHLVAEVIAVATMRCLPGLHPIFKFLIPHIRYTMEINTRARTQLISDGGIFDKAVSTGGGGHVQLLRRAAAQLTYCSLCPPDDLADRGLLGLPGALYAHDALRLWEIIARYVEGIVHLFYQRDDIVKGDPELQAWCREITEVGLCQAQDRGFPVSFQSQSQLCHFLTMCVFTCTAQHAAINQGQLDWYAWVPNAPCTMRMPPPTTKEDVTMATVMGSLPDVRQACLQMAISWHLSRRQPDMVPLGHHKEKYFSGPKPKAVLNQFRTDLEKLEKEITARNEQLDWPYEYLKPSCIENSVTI
#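 Hydroperoxide product was detected by ferrous iron/xylenol orange as the 573 to 405 nm absorbance ratio. Arachidonic acid at 40 uM (final) was turned over for 30 min at room temperature by 150 nM human 12hLO, pH 7.0 Hepes buffer, after 15 min compound preincubation.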
# IL1B secr inh: qHTS for Inhibitors of Inflammasome Signaling: IL-1-beta AlphaLISA Primary Screen | THP-1 LPS/ATP IL-1B secretion, AlphaLISA, 16 h; hits give low values | activity change, % at 57.5 µM | 4.7% of 360,000 active | AID 743279, 2014; in the data active = activity change below about -50%; inconclusive = mostly about -30% to -49%
#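 Secreted IL-1B measured by AlphaLISA bead assay after 16 h compound exposure of THP-1 cells; compounds (final up to 57.5 uM) added 1 h before LPS (250 ng/mL) and ATP (1.25 mM) stimulation; lower signal means less secretion.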
# HT1080 IDH1KD tx: qHTS for induction of synthetic lethality in tumor cells producing 2HG: qHTS for the HT-1080-IDH1KD cell line. HT-1080 IDH1 knockdown viability, ATP luminescence, 48 h. Potency, µM (series often up to 46.1 µM), inactives show top-dose activity, negative = toxicity, usual class: cytotoxic. 2% of 360,000 active. AID 686971, 2013;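 also: potency is read from the fitted curve at half-maximal effect; 0% = DMSO wells and -100% = cell-free medium wells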
#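 After a 2 h attachment period, IDH1KD HT-1080 cells took pin-transferred compound for 48 h at 37 °C; ATP-based luminescence after 10 min room-temperature reagent incubation reported viability.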
# DT40 TDP1 CPT: qHTS for Inhibitors of human tyrosyl-DNA phosphodiesterase 1 (TDP1): qHTS in cells in presence of CPT. chicken DT40 Tdp1-/-;hTDP1 cells + 20 nM CPT, ATP luminescence, 48 h. Potency, µM (doses to about 46.2 µM), inactives show top-dose activity change, negative = growth inhibition, usual class: inhibitors. 12% of 420,000 active; also: potency is read from the fitted curve at half-maximal effect; nearly all actives have a fitted effect of over 55% in size
#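 Chicken DT40 Tdp1-/- cells stably complemented with human TDP1 were seeded at 400 cells/well in medium containing 20 nM camptothecin, exposed to pin-transferred compounds, and grown at 37 °C for at least 48 hr. Viability was read as ATP luminescence.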
# The depositor's hits bear a star; i = inactive; ? = inconclusive; . = no result given; [ ] = another dose, or the depositor's remark. The entries come from a sample that favours hits as a whole. Unless noted, calls follow the shape of the dose curve; as a rule, active = well fitted curve in the direction sought with a large enough effect; inconclusive = small, poorly fitted or top-dose-only effect, or another doubt; inactive = no such curve, though single readings can be large; an effect the other way counts as inactive or inconclusive. Unless noted, % is scaled to controls: 0 for no effect and ±100 for the full control effect.
SMILES,DT40 TDP1 no CPT,HT1080-NT tox,12-LOX inh,IL1B secr inh,HT1080 IDH1KD tx,DT40 TDP1 CPT
Cn1cc(CN2CCCC(C(=O)Nc3ccc(-c4cccc(F)c4)cc3)C2)cn1 (stereo unspecified),12µM*,0%,-11%,-11,?,21µM*
O=C(OCc1nc2ccccc2o1)c1ccccc1F,.,.,2%,.,.,.
COCCCNCc1ccc(SC)cc1,.,.,3%,.,.,.
Nc1c(C(=O)N/N=C/c2cccnc2)cnn1-c1ccccc1,-12%,0%,-2%,62,-2%,-12%
CC(C)N=C(NS(=O)(=O)c1ccccc1)C(Cl)(Cl)Cl,2.9µM*,7.3µM*,-6%,-96*,7.3µM*,2.9µM*
O=C(O)CCc1ccc(-c2ccc(Cl)cc2)n1Cc1ccco1,-6%,0%,40µM*,12,17%,-2%
CC(C)C(=O)Nc1c(C(=O)Nc2cccc(F)c2)oc2ccccc12,.,.,-38%,.,.,.
COc1ccc(C2(C)NC(=O)N(CC(=O)NC(C)c3ccc(CC(C)C)cc3)C2=O)cc1 (stereo unspecified),?,-3%,9%,-21,-1%,?
O=[N+]([O-])c1cnc(NS(=O)(=O)c2ccccc2[N+](=O)[O-])s1,.,.,40µM*,.,.,.
Cc1ccc(CC(=O)N2CCc3cn(C)c4cccc(c34)C2)cc1,.,.,7%,.,.,.
CC(C)C1CC(CCNCc2ccc(N(C)C)cc2)(c2ccccc2)CCO1 (stereo unspecified),7.3µM*,-7%,-15%,-100*,?,7.3µM*
O=C(Nc1ccccc1N1CCOCC1)c1ccc([N+](=O)[O-])s1,16µM*,?,48%,31,?,16µM*
COc1cc(/C=C(\C#N)c2nc3ccccc3n2C)cc(OC)c1OC,12µM*,.,-22%,.,.,29µM*
Cc1cc(NC(=O)C2CCC2)n(-c2ccccn2)n1,?,-5%,-4%,-9,-9%,?
Cc1ccc(-c2[nH]nc3c2C(c2ccsc2)C(C#N)=C(N)O3)cc1 (stereo unspecified),-28%,-15%,?,-29,-5%,-6%
O=C(NC1CCc2ccccc21)c1ccc(CN2C(=O)NC3(CCOCC3)C2=O)cc1 (stereo unspecified),.,.,26%,.,.,.
Cc1ccc(-c2cc(-c3ccc(Cl)cc3)c(C#N)c(N)c2C#N)cc1,.,.,8%,.,.,.
COc1ccc([C@H]2CC(=O)C=C(c3ccc(F)cc3OCc3ccccc3)C2)cc1OC,21µM*,-7%,-10%,?,0%,?
C/C(=N\NC(=O)c1c(Cl)cnn1C)c1ccc(NC(=O)c2ccncc2)cc1,21µM*,1%,-2%,15,-27%,?
Cn1c(=O)n(C)c2cc(NC(=O)CCl)ccc21,12µM*,?,?,-91*,?,10µM*
CCCc1nc(SCC(=O)Nc2nnc(SCC)s2)c2c(=O)n(C)c(=O)n(C)c2n1,2.9µM*,10%,17%,27,9%,4.1µM*
Cc1cc(N2CCN(S(=O)(=O)c3ccc(Cl)c(C(F)(F)F)c3)CC2)nc(C(C)C)n1,.,.,-27%,.,.,.
CC(C)NC(=O)Nc1ccc2c(c1)C(=O)N([C@H](C)CO)C[C@H](C)[C@@H](CN(C)Cc1ccc3c(c1)OCO3)OCCCC[C@@H](C)O2,-25%,-1%,0%,-7,-1%,-4%
CC(OC(=O)c1ccc2c(c1)NC(=O)CS2)C(=O)NC(C)(C)C (stereo unspecified),.,.,5%,.,.,.
CC(=O)N1CCc2nc3sc(C(=O)Nc4ccccc4F)c(N)c3c(C(F)(F)F)c2C1,.,.,-6%,.,.,.
SMILES,DT40 TDP1 no CPT,HT1080-NT tox,12-LOX inh,IL1B secr inh,HT1080 IDH1KD tx,DT40 TDP1 CPT
Cc1cccc(NC(=O)c2ccc[n+]([O-])c2)n1,.,.,7%,.,.,.
COc1cccc(/C=N/NC(=O)c2cnn(-c3ccccc3)c2N)c1,21µM*,5%,154%,55,-7%,?
c1ccc(C[C@H]2CN=C(Nc3ccccc3)N2CCCC2CCCC2)cc1,16µM*,?,.,-4,?,?
O=C(O)C(c1c[nH]c2cc(Cl)ccc12)N1CCN(Cc2ccccn2)CC1 (stereo unspecified),.,.,-1%,.,.,.
Cc1cc(NC(=O)CCn2cnc3c2c(=O)n(C)c(=O)n3C)ccc1Br,.,.,7%,.,.,.
Cc1c(C)n(Cc2ccc(F)cc2)c2ccc(C(=O)N3CCN(c4ccc(F)cc4)CC3)cc12,23µM*,.,0%,.,.,21µM*
COc1ccc(-c2noc(C3CCCN(C(=O)Nc4ccccc4F)C3)n2)cc1 (stereo unspecified),23µM*,-15%,2%,1,-7%,?
CC(C)NS(=O)(=O)c1ccc(NC(=S)NC(=O)c2ccc(-c3ccccc3)cc2)cc1,14µM*,?,?,27,-28%,11µM*
Cc1cc(C(=O)N2CCCC(c3noc(COc4ccccc4)n3)C2)nn1C (stereo unspecified),.,.,31%,.,.,.
COc1ccc(CCNCCN2CCOCC2)cc1,-14%,3%,?,6,5%,3%
O=C(CSc1cccc[n+]1[O-])Nc1cccc(S(=O)(=O)NC2=NCCCCC2)c1,5%,0%,?,-1,0%,2%
Cc1cc(NC(=O)CN2C(=O)NC3(CCCCCC3)C2=O)ccc1Br,21µM*,?,11%,-13,?,?
C/C(=N\NC(=O)CSCc1ccc([N+](=O)[O-])cc1)c1cccc(Br)c1,18µM*,-12%,-18%,-8,-7%,10µM*
Cc1cc(C)cc(NC(=S)N2CCN(c3ncc(C(F)(F)F)cc3Cl)CC2)c1,?,12%,393%,7,16%,?
c1ccc(O[C@H]2COCCN(c3nc4ccccc4s3)C2)cc1,.,.,4%[176 µM],.,.,.
CC(=O)C1CCC2C3CCC4=CC(=O)C=CC4(C)C3CCC12C (stereo unspecified),12µM*,-12%,5%,-8,-14%,21µM*
COc1ccc(S(=O)(=O)N(CC(=O)Nc2ccc(C)cc2)c2ccc(C)cc2)cc1OC,.,.,0%,.,.,.
O=C(NCC(F)(F)F)C1CN(Cc2ccccc2)C(=O)N1 (stereo unspecified),.,.,51%[176 µM],.,.,.
